Data on 14 compounds can be found in ChEMBL document CHEMBL1157539, “Thousands of chemical starting points for antimalarial lead identification” (Nature, 2010).

The test system of this assay is HepG2. Nature of the assay: GSK_TCMDC: Percent inhibition of human HepG2 cell line. Test compounds present at 10uM. The class given is functional.
Take `CC(C)COc1ccc2ccccc2c1CNCCCCCCNCc1c(OCC(C)C)ccc2ccccc12.CS(=O)(=O)O`: the Inhibition (usually how much of the control response was suppressed) amounted to 99%. The compound `Br.CC1(C)NC(N)=NC(=N)N1OCCCCCOc1ccccc1` gave an Inhibition of 61%.

Compound `CCNc1cc(C(=O)N[C@@H](Cc2ccccc2)[C@H](O)CN[C@@H]2CCc3ccccc32)cc(N2CCCC2=O)c1` returned an Inhibition of 0%.

As to `CCc1cn2c3c(cc(C(=O)N[C@@H](Cc4cccc(F)c4)[C@H](O)CNC4CCOCC4)cc13)N(C)S(=O)(=O)CC2.O=CO`, the Inhibition is 0%. The compound `COc1cccc(C(O)CNc2ccnc(Nc3ccc(Cl)cc3)n2)c1` (centres undefined) registered an Inhibition of 31%. Next, `COc1cc(Cc2cnc(N)nc2N)ccc1OCc1cccc(Oc2ccccc2)c1`: 18%; `FC(F)(F)c1cccc(N=C(S)NN=Cc2ccccn2)c1`: 29%; `COc1cc(CNCCCNc2nc(=O)c3sccc3[nH]2)c2[nH]cc(Cl)c2c1.CS(=O)(=O)O`: 29%.

`COc1ccc2nccc(NCC3(O)CCC(NCc4cc5c(cn4)OCCO5)CC3)c2n1.Cl` (centres undefined): the Inhibition is given as 15%. Compound `Cl.O=C(CCCC(=O)Nc1ccc(C2=NCCN2)cc1)Nc1ccc(C2=NCCN2)cc1` had an Inhibition of 3%. Next, `N#Cc1ccc(N/C(=N\c2ccc(-c3ccccc3)cc2)NCCc2c[nH]c3ccccc23)c(O)c1`: 6%; `CN(CCC(CCN1CCC(c2c[nH]c3ccccc23)CC1)c1ccccc1)C(=O)Nc1ccc(Cl)c(Cl)c1` (centres undefined): 50%.

For `Cc1ccc(CN2CCCN(Cc3ccc(C(=O)Nc4ccc(Cl)cc4)cc3)CC2)s1.O=C(O)C(F)(F)F`, the Inhibition is 53%. `O=C(NCc1cccc(OC(F)(F)F)c1)c1cnc2c(c1)nc(-c1c[nH]c(-c3ccccc3)n1)n2CCc1c[nH]cn1` displayed an Inhibition of 0%.
